Measured values: PubChem BioAssay (NCI)
The panel holds about 83,000 compounds, 20% with a hit somewhere; the sample as a whole holds those more often.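 Growth was measured after 48 h exposure to one concentration of compound in 96-well plates. Values under 10 count as active.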 Unmarked numbers belong to inactive results. The source made the active and inactive calls.

Legend:
Assay in all cases: NCI-60 one-dose screen, 48 h (100 = growth as untreated, 0 = no growth, -100 = all killed)
Conditions in all cases: 10 µM unless noted
NCI-H23 lung = tested on: NCI-H23 lung
NCI-H226 lung = tested on: NCI-H226 lung
NCI-H322M lung = tested on: NCI-H322M lung
HOP-62 NSCLC = tested on: HOP-62 NSCLC
NCI-H460 lung = tested on: NCI-H460 lung
HOP-92 NSCLC = tested on: HOP-92 NSCLC
NCI-H522 lung = tested on: NCI-H522 lung
A549/ATCC NSCLC = tested on: A549/ATCC NSCLC
786-0 renal = tested on: 786-0 renal
COLO 205 colon = tested on: COLO 205 colon
DU-145 prostate = tested on: DU-145 prostate
K-562 leukemia = tested on: K-562 leukemia
MALME-3M melanoma = tested on: MALME-3M melanoma
MDA-MB-231 breast = tested on: MDA-MB-231 breast
RXF 393 renal = tested on: RXF 393 renal
SF-268 CNS = tested on: SF-268 CNS
SF-295 CNS = tested on: SF-295 CNS
SF-539 CNS = tested on: SF-539 CNS
UACC-257 melanoma = tested on: UACC-257 melanoma
M14 melanoma = tested on: M14 melanoma

Row | SMILES | growth (NCI-H23 lung) [%] | growth (NCI-H226 lung) [%] | growth (NCI-H322M lung) [%] | growth (HOP-62 NSCLC) [%] | growth (NCI-H460 lung) | growth (HOP-92 NSCLC) | growth (NCI-H522 lung) | growth (A549/ATCC NSCLC) [%] | growth (786-0 renal) | growth (COLO 205 colon) | growth (DU-145 prostate) [%] | growth (K-562 leukemia) | growth (MALME-3M melanoma) | growth (MDA-MB-231 breast) | growth (RXF 393 renal) | growth (SF-268 CNS) [%] | growth (SF-295 CNS) | growth (SF-539 CNS) | growth (UACC-257 melanoma) [%] | growth (M14 melanoma)
1 | O=C(Cc1ccccc1)Nc1nc(O)c(/C=C2\C(=O)C=Cc3ccccc32)s1 | 90.7 | 100 | 98.2 | 107 | 99.4% | 85.2% | 90.5% | 101 | 102% | 111% | 104 | 100% | 106% | 98.1% | 111% | 99.2 | 103% | 102% | 106 | 89.7%
2 | CNC(=O)c1cc(Oc2ccc3nc(NC(C)=O)sc3c2)ccn1 | 103 | 101 | 104 | – | 104% | 99.9% | 104% | 102 | 94.6% | 105% | 101 | 81.8% | 92.7% | 98.7% | 115% | 97.4 | 95.2% | 94.3% | 102 | 101%
3 | CC(=O)N1N=C(c2ccc(Nc3nc(Nc4ccc(Cl)cc4)nc(Nc4ccc(Cl)cc4)n3)cc2)CC1c1ccco1 (configuration not stated) | 85.4 | 100 | 103 | – | 96.9% | 99.9% | 68.4% | 72.1 | 86.7% | 109% | 107 | 79.5% | 97.9% | 92.7% | 71.1% | 103 | 92.8% | 96% | 96.4 | 90.5%
4 | O=C(NCc1ccccc1)Nc1ccccc1CNc1nc(Nc2ccc(OCCN3CCCC3)cc2)ncc1Cl | 85.4 | 109 | 109 | – | 39.4% | 83.8% | 108% | 97.5 | 46.7% | 112% | 78.4 | 64.5% | 90.7% | 97% | 79.4% | 83.2 | 95.5% | 92.4% | 102 | 99.7%
5 | Cc1ccc(/C=N/Nc2nc(Nc3ccccc3)nc(-n3nc(C)cc3C)n2)cc1 | 54.8 | 46.9 | 27 | – | 6.72% (active) | 60.7% | 15.7% | 26.2 | 44.4% | 30.6% | 40.9 | 37.1% | 80.8% | 51.6% | 55.9% | 44 | -40.7% (active) | 56.5% | 54.2 | 42.9%
6 | Cc1c(-n2nnc(-c3nc4ccccc4s3)c2N)c(=O)n(-c2ccccc2)n1C | 93.3 | 91.4 | 100 | – | 103% | 104% | 90.6% | 105 | 107% | 104% | 115 | 102% | 97.6% | 113% | 121% | 99.8 | 103% | 92.2% | 102 | 110%
7 | CC(C)c1ccc(NC(=O)Nc2ccc(NC(=O)CCCC(=O)NOCc3ccccc3)cc2)cc1 | 98.4 | 85.2 | 90.6 | – | 77.9% | 104% | 71.3% | 85.3 | 101% | 93.4% | 94.3 | 83.4% | 82.8% | 93.9% | 109% | 95.9 | 91.2% | 75.1% | 86.5 | 97.3%
8 | COc1ccc2c(c1)[n+]([O-])c(C(=O)/C=C/C=C(\Cl)c1cc(OC)c(OC)c(OC)c1)c(C)[n+]2[O-] | 79.7 | 103 | 87.5 | – | 102% | 61.3% | 56.6% | 98.4 | 61.4% | 127% | 96.7 | 110% | 61.5% | 74.9% | 47.8% | 47.1 | 21.3% | 66.8% | 108 | 102%
9 | CO/N=C(/C)c1ccc(NC(=O)CSc2nnc(-c3ccncc3)n2-c2ccccc2)cc1 | 46.9 | 24.2 | 84.9 | 39.2 | 15.9% | 3.16% (active) | -8.08% (active) | 68.4 | -43.1% (active) | 104% | 52 | 91.6% | 32.2% | 42.7% | 4.02% (active) | 13.4 | 33% | -31.2% (active) | 50.6 | 74.8%
10 | COc1cc(-c2nc3cc(Cl)c(Cl)cc3[nH]2)ccc1OCC(=O)N=Nc1c(O)[nH]c2ccc([N+](=O)[O-])cc12 | 84.3 | 92.9 | 112 | – | 102% | 84.2% | 89.6% | 114 | 92.1% | 78.5% | 105 | 46.1% | 77.4% | 71.9% | 101% | 81.4 | 101% | 81.7% | 106 | 80.8%
11 | COc1ccc2nc(NC(=O)CSc3nnc4n3S(=O)(=O)c3ccccc3N4C)sc2c1 | 94.9 | 103 | 102 | – | 112% | 90.5% | 70.9% | 77.9 | 103% | 138% | 115 | 91.2% | 120% | 94.5% | -29.4% (active) | 95.8 | 127% | 106% | 82.4 | 101%
12 | COc1ccc(C2=Nc3c/c(=C\c4c(O)[nH]c5ccc(Cl)cc45)ccc3=N2)cc1 | 52.1 | 66.5 | 81.9 | – | 43.5% | 52.8% | 29.3% | 62.5 | 43.6% | -9.26% (active) | 73.2 | 19.4% | 40.8% | 42.7% | -27.2% (active) | 53.4 | 29.6% | 59.9% | 54 | 27.6%
13 | Nc1nc2c([nH]1)c1[nH]c3ccccc3c1c1[nH]c3ccccc3c21 | 63.5 | 78.3 | 25.6 | – | 8.05% (active) | -2.6% (active) | 26.4% | 85.5 | 30.9% | -81.3% (active) | 50.2 | -41.6% (active) | -72.4% (active) | -38.7% (active) | -7.44% (active) | 71.9 | 42.8% | 55.6% | 103 | -68.9% (active)
14 | COc1ccc(C(=O)Nc2ncc(Cc3ccc(F)cc3)s2)cc1 | 30.7 | 40.9 | 34.6 | – | 6.59% (active) | 51.5% | -5.3% (active) | 23.3 | 27.8% | -16.2% (active) | 16.2 | 8.46% (active) | 60.2% | 29.6% | 7.03% (active) | 50.6 | 9.8% (active) | -9.59% (active) | 56 | 16.4%
15 | O=C1NCCC12CCN(c1c(Cl)cncc1-c1ccc(O)cc1)CC2 | 100 | 83.9 | 103 | – | 104% | 114% | 78% | 94.6 | 100% | 105% | 108 | 97.9% | 117% | 102% | 87.9% | 82.5 | 101% | 83.7% | 86.7 | 114%
16 | Oc1c(Cl)cc(Cl)c2ccc(Cn3cc(-c4ccc(C(F)(F)F)cc4)nn3)nc12 | 83 | 84.2 | 96 | 99.5 | 98.8% | 40.5% | -30.1% (active) | 96.1 | 95.1% | 83% | 48.9 | 4.56% (active) | 45.5% | 86.7% | 5.98% (active) | 83.9 | 104% | 69.4% | 58.1 | 55.5%
